Laboratory results from ChEMBL document CHEMBL3988442, “University of Dundee, Small-Polar-MMV Screening Library” (2021).
Among all 48,000 compounds or so, about 13,000 (27%) showed an effect of 50% or more. The list shows a part of the results.

What follows are compounds tested on Wolbachia pipientis (assay: Anti-Wolbachia Cell-Based Screen). Details: 5 µM.
Type: functional
Design: scale not given: in the data most compounds retested in dose-response had high values

Structure (SMILES) | Percent Effect
Cc1nn(C)c2ncc(S(=O)(=O)N3CCN4CCCC4C3)cc12 (stereo not drawn) | -0.5952%
Cc1cnc(N2CCc3c(cnc(C)c3C(=O)O)C2)nc1.O=C(O)C(F)(F)F | -4.301%
COCCN1CCN(Cc2ccncc2)c2ncccc2C1.O=C(O)C(F)(F)F.O=C(O)C(F)(F)F.O=C(O)C(F)(F)F | -7.245%
CCN1CCC12CCN(C(=O)c1cc(C)on1)C2.O=C(O)C(F)(F)F (stereo not drawn) | -17.49%
CS(=O)(=O)N1CCN(CC2CC2)c2ncccc2C1 | 6.456%
CNc1ncccc1C(=O)N1CCC2(CCN(C)C2)CC1 | -14.87%
O=C(c1nc(=O)[nH]c2ccccc12)N1CCCC2(CCNC2)C1 (stereo not drawn) | 12.22%
Cc1cccc(CN2CC[C@@H]3[C@@H]2CCN3Cc2cccs2)n1.O=C(O)C(F)(F)F.O=C(O)C(F)(F)F | 102.2%
CCc1cc(CN(C)C(=O)CN2CC(c3ccccc3)CC2=O)on1 (stereo not drawn) | -7.018%
CCOC(=O)[C@@H]1[C@@H](c2ccccc2)CN2CCN(C(=O)N(C)C)C[C@H]12 | 91.13%
O=C(c1ccncc1)N1CCN2C[C@H](Oc3cncnc3)C[C@H]2C1 | 8.644%
CCCN1CCN(C(=O)c2cnc(C)nc2)[C@H]2CS(=O)(=O)C[C@H]21 | -7.853%
Cc1cc(CC(=O)N2CCN(C)[C@@H]3CS(=O)(=O)C[C@@H]32)ccc1F | -18.64%
CN1CCCC(c2n[nH]c3ncccc23)C1 (stereo not drawn) | -5.321%
CC(C)c1cc(C(=O)N2CCN(C)[C@@H]3CS(=O)(=O)C[C@@H]32)no1 | -18.46%
Cc1cnc(N2CCOC3(CCCN(CC(=O)N(C)C)C3)C2)nc1.O=C(O)C(F)(F)F.O=C(O)C(F)(F)F (stereo not drawn) | -7.39%
CCC(CC)NCC(C)Oc1cccnc1 (stereo not drawn) | 18.13%
CN(C(=O)Cc1ccn(C)c1)C1CCCN(C2Cc3ccccc3C2)C1 (stereo not drawn) | -11.39%
CC[C@@H]1N(Cc2ccncc2)CCC[C@]12CCC(=O)N2C.O=C(O)C(F)(F)F.O=C(O)C(F)(F)F | 105.4%
CCc1noc(CN2CCOC3(CCCC3)C2)n1 | 98.78%
CC(C)N1CCO[C@H]2CN(C(=O)Cc3cccs3)C[C@H]21.O=C(O)C(F)(F)F | 10.95%
O=C(c1ccc[nH]1)N1CCCC2(CCCN2Cc2cccnc2)C1 (stereo not drawn) | 22.1%
Cc1ccc(C(=O)N2C[C@H]3CNC[C@H]3C2)cn1 | 11.13%
Cc1noc(C)c1CN1CCOC2(CCCN(c3nncs3)C2)C1.O=C(O)C(F)(F)F (stereo not drawn) | -6.2%

Structure (SMILES) | Percent Effect
O=C(C1CCCCC1)N1CCC2(CC1)OCCO2 | 92.72%
CS(=O)(=O)N1CCOCC2(CN(Cc3ccccn3)CCO2)C1.O=C(O)C(F)(F)F.O=C(O)C(F)(F)F (stereo not drawn) | -5.644%
Cc1ccc(CN2C[C@@H]3CN(c4ncccn4)C[C@@H]3C2)cc1.O=C(O)C(F)(F)F | 6.326%
Cc1noc(C)c1CN1C[C@@H]2C[C@@H](C)O[C@@H]2C1.O=C(O)C(F)(F)F | 94.5%
Cc1n[nH]c2c1C(c1ccsc1)SCC(=O)N2 (stereo not drawn) | 0.06284%
COCCN1CCN(c2ccc(C)nn2)Cc2ccc(C)nc21.O=C(O)C(F)(F)F.O=C(O)C(F)(F)F | 113.9%
Cc1noc(C)c1CN1CCOCC12CCN(c1nccs1)CC2.O=C(O)C(F)(F)F | 98.18%
Cc1cc(C)c(CNc2ncnc3c2cnn3C)c(=O)[nH]1 | -6.133%
Cc1ccc(CN2CCC3(CC2)C(=O)N(C)c2ccccc23)s1.O=C(O)C(F)(F)F | -4.693%
COc1ccccc1CC(=O)N(CCN1CCOCC1)Cc1ccco1 | 0.5032%
Cl.Cl.c1ccc(CN2CCOC3CNCC[C@H]32)cc1 (stereo partly drawn) | -10.82%
CCCn1cc(C(=O)NCCS(N)(=O)=O)c2ccccc21 | 15.61%
c1ccc(CCN2C[C@@H]3OCCN(c4ncccn4)[C@@H]3C2)cc1 | 21.57%
CCC1CNCc2cc3c(C)ccc(C)c3nc2O1 (stereo not drawn) | 108.6%
CN(C)C[C@]12COC[C@H]1CN(Cc1ccc3ccccc3n1)C2.O=C(O)C(F)(F)F.O=C(O)C(F)(F)F.O=C(O)C(F)(F)F | -5.05%
c1ccc(CN2CCN3C[C@H](Oc4cccnc4)C[C@H]3C2)nc1 | -1.108%
O=C(O)C(F)(F)F.O=C(O)C(F)(F)F.O=C1CC[C@@H]2[C@@H](CCN2Cc2ccncc2)N1c1ccccc1 | -23.66%
CN(CCOCC1CC1)C(=O)Nc1ccc(C#N)c(Cl)c1 | 80.92%
CC[C@H]1CN2CC[C@H]1C[C@@H]2CNC(=O)Nc1cc(OC)cc(OC)c1 | -7.573%
O=C(O)C(F)(F)F.O=C(O)C(F)(F)F.O=C(O)C(F)(F)F.O=C(O)C(F)(F)F.c1cc(CN2C[C@@H]3OCCN(CCN4CCCC4)[C@@H]3C2)ccn1 | 0.06106%
CCN1CCN(c2cncc(Cl)n2)CC1 | 88.05%
Cc1n[nH]c2c1C(c1ccc(O)c(Cl)c1)SCC(=O)N2 (stereo not drawn) | 5.211%
Cc1ccc(CN2C[C@H]3OC(=O)N(Cc4ccccn4)[C@H]3C2)o1 | 4.449%
Cc1cc(CN2CC[C@H]3[C@H]2CCN3C)oc1C.O=C(O)C(F)(F)F.O=C(O)C(F)(F)F | 2.968%
